Records with an inconclusive call do not appear. Calls of active or inactive are those of the source. Unless noted, calls come from the whole dose curve.
Tests used:
[1] = molecular target: Thyrotropin receptor (Homo sapiens) (UniProt P16473); assay: qHTS assay to identify small molecule agonists of the thyroid stimulating hormone receptor (TSHR) signaling pathway (AID 1224843); note: nearly all actives have a fitted effect of over 45% in size
How it was run: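 HEK293 cells stably bearing the thyrotropin receptor were plated at 800 cells/well and challenged with compound (30 min, RT). Accumulated cAMP was quantified via cAMP-d2 competing for cryptate-tagged antibody.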

[2] = qHTS assay to identify small molecule agonists of the hypoxia (HIF-1) signaling pathway - cell viability counter screen (AID 1224844); note: nearly all actives have a fitted effect of over 50% in size
How it was run: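 ME-180 HRE-bla cells, 2,000/well, 0.5% dialyzed FBS; 5 hr settle, 17 hr compound at 37C/5% CO2; CCF4-AM reporter read first, then CellTiter-Glo luminescence after 30 min RT.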

[3] = qHTS assay to identify small molecule agonists of H2AX (AID 1224845; active = well fitted activation curve with a large enough effect in the signal ratio in the repeat runs, not every such curve was filed as active; the % refers to the signal ratio)
How it was run: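 Phospho-H2AX Ser139 measured by HTRF (ex 320 nm; em 665 and 620 nm) after 24 hr antibody incubation. Compounds, 15 concentrations, 0.76% DMSO, were applied to CHO-K1 cells for 3hr at 37C before lysis.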

[4] = qHTS assay to identify small molecule agonists of the hypoxia (HIF-1) signaling pathway (AID 1224846; active = well fitted activation curve with a large enough effect in the signal ratio in the repeat runs, not every such curve was filed as active; the % refers to the signal ratio)
How it was run: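 Cell line: CellSensor HRE-bla ME-180; 2,000 cells/well; 0.5% dialyzed FBS; 5 h preincubation; DMSO compound pin transfer; 17 h, 37C, 5% CO2; CCF4-AM added; bla FRET signal scored for activation.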

[5] = qHTS assay to identify small molecule agonists of H2AX - cell viability counter screen (AID 1224847);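 note: wild-type CHO-K1 cells; top concentration of the series differs between compounds; nearly all actives have a fitted effect of over 30% in size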
How it was run: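 CHO-K1 cells plated overnight at 37C, then exposed 3 h at 37C to compounds at 15 concentrations (0.76% DMSO final). Viability by CellTiter-Glo luminescence after 30 min at room temperature.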

[6] = qHTS RealTime-Glo MT Cell Viability Assay in HepG2 cells - 24 hour (AID 1224867; active = well fitted curve in the direction sought with a large enough effect in the repeat runs; an effect the other way counts as inactive or inconclusive; note: nearly all actives have a fitted effect of over 50% in size)
How it was run: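 Viability was tracked continuously by NanoLuc luminescence from prosubstrate reduced by living HepG2 cells, at successive time points over 40 h of compound exposure. Cells with reagent were preincubated 5 h at 37 °C before compound addition.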

[7] = qHTS RealTime-Glo MT Cell Viability Assay in HEK293 cells - 32 hour (AID 1224868; active = well fitted curve in the direction sought with a large enough effect in the repeat runs; an effect the other way counts as inactive or inconclusive; note: nearly all actives have a fitted effect of over 50% in size; note: potency is the fitted concentration of half-maximal effect)
How it was run: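 Viability tracked continuously by luminescence as live cells reduce a prosubstrate for NanoLuc; HEK293 cells preincubated 5 h, compound-treated at 37 C, and read at 0, 8, 16, 24, 32 and 40 h.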

[8] = A CellTox Green Cytotoxicity Assay to monitor cytotoxicity in HEK293 cells - 0 hour (AID 1224869; active = well fitted curve in the direction sought with a large enough effect in the repeat runs; an effect the other way counts as inactive or inconclusive; note: nearly all actives have a fitted effect of over 50% in size)
How it was run: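 Nonlytic real-time cytotoxicity: HEK293 + CellTox Green reagent plated, 5 h preincubation, pintool compound addition (23 nL in DMSO), 37 C for 40 h, fluorescence measured at successive time points.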

[9] = qHTS assay to identify small molecule antagonists of the estrogen related receptor (ERR) signaling pathway from Tox21 library (AID 1224848; active = well fitted curve in the direction sought with a large enough effect in the repeat runs; an effect the other way counts as inactive or inconclusive; note: nearly all actives have a fitted effect of over 50% in size)
How it was run: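 Reading was by luminescence 30 min after ONE-Glo addition. Before that, ERR cells at 2,000 per well had rested 6 h at 37 C/5% CO2 and then received pin-tooled compounds in DMSO for 18 h at 37 C.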

[10] = qHTS assay to identify small molecule agonists of the estrogen related receptor (ERR) signaling pathway from Tox21 library (AID 1224849); conditions: ERR reporter cell line, ONE-Glo luciferase, 18 h; at 92.4 µM (top of the series) unless noted; note: nearly all actives have a fitted effect of over 15% in size
How it was run: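 ERR cells, 6 h pre-incubation 37 C/5% CO2; cpd in DMSO pinned; 18 h 37 C; ONE-Glo added, 30 min RT; luminescence read. Agonist mode, qHTS.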
% is set by controls: 0 for no effect and ±100 for the full control effect.

Sequence of Thyrotropin receptor (Homo sapiens) (P16473 whole entry, looked up): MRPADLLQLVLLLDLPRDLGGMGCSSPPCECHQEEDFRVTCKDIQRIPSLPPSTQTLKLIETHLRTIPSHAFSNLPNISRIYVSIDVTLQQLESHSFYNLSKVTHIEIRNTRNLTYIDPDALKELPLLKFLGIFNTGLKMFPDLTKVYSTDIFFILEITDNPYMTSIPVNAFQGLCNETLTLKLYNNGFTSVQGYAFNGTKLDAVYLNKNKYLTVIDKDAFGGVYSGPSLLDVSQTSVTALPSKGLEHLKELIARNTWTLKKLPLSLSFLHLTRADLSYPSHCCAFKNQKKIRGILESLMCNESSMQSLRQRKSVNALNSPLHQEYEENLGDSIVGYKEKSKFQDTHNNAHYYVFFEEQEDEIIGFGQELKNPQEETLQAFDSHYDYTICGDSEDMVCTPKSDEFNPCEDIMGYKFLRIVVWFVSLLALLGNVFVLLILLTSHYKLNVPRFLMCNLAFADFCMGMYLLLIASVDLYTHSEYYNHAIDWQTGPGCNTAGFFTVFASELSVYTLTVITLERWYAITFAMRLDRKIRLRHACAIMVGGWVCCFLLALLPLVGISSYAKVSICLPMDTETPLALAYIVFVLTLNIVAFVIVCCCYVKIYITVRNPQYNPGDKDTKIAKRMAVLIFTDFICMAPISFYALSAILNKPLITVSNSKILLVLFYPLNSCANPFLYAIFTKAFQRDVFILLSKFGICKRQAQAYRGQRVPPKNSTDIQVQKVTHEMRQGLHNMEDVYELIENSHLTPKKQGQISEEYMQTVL

O=S(=O)(O)c1ccc2cc(O)c(S(=O)(=O)O)cc2c1
inactive: Potency [1] | outcome [2] | outcome [3] | outcome [4] | Potency [5] | outcome [6] | Potency [7] | outcome [8]

CC(=O)NCCCCCC(=O)O
inactive: Potency [1] | outcome [2] | outcome [3] | outcome [4] | Potency [5] | outcome [6] | Potency [7] | outcome [8]

CN(C)C(=O)CNC(=O)Cc1ccccc1
inactive: Potency [1] | outcome [2] | outcome [3] | outcome [4] | Potency [5] | outcome [6] | Potency [7] | outcome [8]

O=C(OCC(O)CO)c1ccccc1Nc1ccnc2c(C(F)(F)F)cccc12 (configuration not stated)
inactive: Potency [1] | outcome [2] | outcome [3] | outcome [4] | Potency [5] | outcome [6] | outcome [8]
active: Potency [7] 4.25 µM

CC1COc2ccccc2N1 (configuration not stated)
inactive: Potency [1] | outcome [2] | outcome [3] | outcome [4] | Potency [5] | Potency [9] | activity change, positive = activation [10] 13.7% | outcome [6] | outcome [8]

C=COCCOCCOCCOC=C
inactive: Potency [1] | outcome [2] | outcome [3] | outcome [4] | Potency [5] | outcome [6] | Potency [7] | outcome [8]

O=C(O)CCSSCCC(=O)O
inactive: Potency [1] | outcome [2] | outcome [3] | outcome [4] | Potency [5] | outcome [6] | Potency [7] | outcome [8]

O=C1CC(c2ccc(Cl)cc2)CC(=O)N1
inactive: Potency [1] | outcome [2] | outcome [3] | outcome [4] | Potency [5] | outcome [6] | Potency [7] | outcome [8]

O=C(Nc1ccc(Cl)c(Cl)c1)C1CC1
active: Potency [7] 9.52 µM
inactive: Potency [1] | outcome [2] | outcome [3] | outcome [4] | Potency [5] | activity change, positive = activation [10] -22.3% [at 42.5 µM] | outcome [6] | outcome [8]

CNS(=O)(=O)CCc1ccc2[nH]cc(C3CCN(C)CC3)c2c1
inactive: Potency [1] | outcome [2] | outcome [3] | outcome [4] | Potency [5] | outcome [6] | Potency [7] | outcome [8]

Nc1cccc(O)c1
inactive: Potency [1] | outcome [2] | outcome [3] | outcome [4] | Potency [5] | outcome [6] | Potency [7] | outcome [8]

CCOC(=O)/C=C/c1ccccc1
inactive: Potency [1] | outcome [2] | outcome [3] | outcome [4] | Potency [5] | outcome [6] | Potency [7] | outcome [8]

C=C(C)C1CCC(C)(O)CC1 (configuration not stated)
inactive: Potency [1] | outcome [2] | outcome [3] | outcome [4] | Potency [5] | outcome [6] | Potency [7] | outcome [8]

CC(C)OC(=O)CCCCC(=O)OC(C)C
inactive: Potency [1] | outcome [2] | outcome [3] | outcome [4] | Potency [5] | outcome [6] | Potency [7] | outcome [8]

COc1cc2c(cc1OC)C(=O)CC2
inactive: Potency [1] | outcome [2] | outcome [3] | outcome [4] | Potency [5] | outcome [6] | Potency [7] | outcome [8]

OCCN(CCO)c1cccc(Cl)c1
inactive: Potency [1] | outcome [2] | outcome [3] | outcome [4] | Potency [5] | outcome [6] | Potency [7] | outcome [8]

CC(C)c1ccc2cc(C(C)C)ccc2c1
inactive: Potency [1] | outcome [2] | outcome [3] | outcome [4] | Potency [5] | outcome [6] | Potency [7] | outcome [8]

CCOC(=O)CC(=O)c1ccccc1
inactive: Potency [1] | outcome [2] | outcome [3] | outcome [4] | Potency [5] | outcome [6] | Potency [7] | outcome [8]

Cc1ccc2ccc(Cl)cc2n1
inactive: Potency [1] | outcome [2] | outcome [3] | outcome [4] | Potency [5] | outcome [6] | Potency [7] | outcome [8]

CC(C)C(=O)OCCc1ccccc1
inactive: Potency [1] | outcome [2] | outcome [3] | outcome [4] | Potency [5] | outcome [6] | Potency [7] | outcome [8]

C=C(C)C(=O)OCCN(CC)CC
inactive: Potency [1] | outcome [2] | outcome [3] | outcome [4] | Potency [5] | outcome [6] | Potency [7] | outcome [8]

CC(CO)c1ccccc1 (configuration not stated)
inactive: Potency [1] | outcome [2] | outcome [3] | outcome [4] | Potency [5] | outcome [6] | Potency [7] | outcome [8]

COCCc1ccc(OCC2CO2)cc1 (configuration not stated)
inactive: Potency [1] | outcome [2] | outcome [3] | outcome [4] | Potency [5] | outcome [6] | Potency [7] | outcome [8]

CC(COC(C)(C)C)OCCCO (configuration not stated)
inactive: Potency [1] | outcome [2] | outcome [3] | outcome [4] | Potency [5] | Potency [9] | activity change, positive = activation [10] 3.31% | outcome [6] | outcome [8]

CC1(C)S[C@@H]2[C@H](N=CN3CCCCCC3)C(=O)N2[C@H]1C(=O)O
inactive: Potency [1] | outcome [2] | outcome [3] | outcome [4] | Potency [5] | outcome [6] | Potency [7] | outcome [8]

Cc1nc2n(c(=O)c1CCN1CCC(c3noc4cc(F)ccc34)CC1)CCC[C@H]2O
inactive: activation [1] -7.95% [at 19 µM] | activity change, negative = cytotoxicity [2] 1.15% [at 15.8 µM] | activation (H2AX phosphorylation) [3] -1.87% [at 31.6 µM] | activation [4] -0.458% [at 15.8 µM] | activity change, negative = cytotoxicity [5] -0.277% [at 31.6 µM] | activity, negative = inhibition [9] 3.9% [at 19 µM] | activity change, positive = activation [10] 2.19% [at 19 µM] | activity change, negative = cytotoxicity [6] 1.28% [at 15.8 µM] | cytotoxicity [8] 0.136% [at 15.8 µM]
